Experimental findings from PubChem BioAssay are described below.

Calls of active or inactive are those of the source. Unless noted, no rule for the calls is given here.

Test [1] is described as follows: resazurin metabolic signal in HepG2 cells – cell-based, resazurin fluorescence, 24 h, PK04 Diversity Set, profiling panel (AID 1172). Also: test concentration not given here. Particulars: HepG2 viability, higher = more signal.
The nature of test [2]: budding yeast growth changes without added modifier – OD600, strain BY4716, 24 h, basal condition, primary screen (AID 1173). Particulars: S. cerevisiae BY4716 growth, OD600, 24 h; higher = more signal, called active from +8 up or from −8 down.
A short description of test [3]: viability profiling in MM1S myeloma cells – cell-based, resazurin fluorescence, basal, 24 h, PK04 Diversity Set, profiling panel (AID 1174).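 Also: MM1S multiple myeloma cell line; test concentration not given here.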 As to conditions: higher = more signal, called active from +8 up or from −8 down.
Test [4] addresses Dihydroorotate dehydrogenase (quinone), mitochondrial (Plasmodium falciparum (isolate 3D7)) (UniProt Q08210). Briefly: inhibition of P. falciparum DHODH – biochemical, C-terminal His tag, absorbance 600 nm, primary screen (AID 1175).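 Also: recombinant parasite enzyme with a five histidine tag at its C terminus; test concentration not given here.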 As to conditions: PfDHODH enzyme, DCIP absorbance 600 nm; higher = more signal, called active from +8 up or from −8 down.
Test [5] is described as follows: inhibition of PAO1 biofilm formation – strain PAO1, LB-PBS medium, absorbance 600 nm, primary screen (AID 1176). Also: test concentration not given here. Particulars: P. aeruginosa PAO1 growth/biofilm, A600, 12 h; higher = more signal.
Test [6] can be described thus: growth modulation of vineyard yeast isolate – strain RM11-1a, OD600, basal, 24 h, primary screen (AID 1177).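 Also: cultures grown under basal conditions with no added stressor; test concentration not given here.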 Particulars: S. cerevisiae RM11-1a growth, OD600, 24 h; higher = more signal, called active from +8 up or from −8 down.
Test [7] in a line: growth of efflux-deficient E. coli DRC39 – strain DRC39, OD650, 24 h, E. coli filamentation inducers, primary screen (AID 1178).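 Also: growth measured as culture turbidity by optical density at 650 nm; test concentration not given here.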 As to conditions: E. coli DRC39 acrAB, higher = more signal, called active from +8 up or from −8 down.
Test [8] is described as follows: growth of efflux-deficient E. coli DRC39 – strain DRC39, OD650, 48 h, E. coli filamentation inducers, primary screen (AID 1179).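 Also: screen aims at cell division blockers that make cells filament.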 Particulars: E. coli DRC39 delta-acrAB growth, higher = more signal, called active from +8 up or from −8 down.
The nature of test [9]: viability profiling in RPMI8226 myeloma cells – cell-based, resazurin fluorescence, basal, 24 h, PK04 Diversity Set, profiling panel (AID 1180).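 Also: RPMI8826 multiple myeloma cell line at 5000 cells per well; test concentration not given here.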 Particulars: higher = more signal.
For test [10], the target named is E3 ubiquitin-protein ligase XIAP (Homo sapiens) (UniProt P98170). Kind of test: small molecules binding XIAP protein – biophysical, small-molecule microarray, fluorescence 635 nm, primary screen (AID 1181).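 Also: score merges 667 nm emission and signal to noise over triplicate slides.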 As to conditions: higher = more signal.
E3 ubiquitin-protein ligase XIAP (Homo sapiens), sequence (P98170 whole entry, looked up): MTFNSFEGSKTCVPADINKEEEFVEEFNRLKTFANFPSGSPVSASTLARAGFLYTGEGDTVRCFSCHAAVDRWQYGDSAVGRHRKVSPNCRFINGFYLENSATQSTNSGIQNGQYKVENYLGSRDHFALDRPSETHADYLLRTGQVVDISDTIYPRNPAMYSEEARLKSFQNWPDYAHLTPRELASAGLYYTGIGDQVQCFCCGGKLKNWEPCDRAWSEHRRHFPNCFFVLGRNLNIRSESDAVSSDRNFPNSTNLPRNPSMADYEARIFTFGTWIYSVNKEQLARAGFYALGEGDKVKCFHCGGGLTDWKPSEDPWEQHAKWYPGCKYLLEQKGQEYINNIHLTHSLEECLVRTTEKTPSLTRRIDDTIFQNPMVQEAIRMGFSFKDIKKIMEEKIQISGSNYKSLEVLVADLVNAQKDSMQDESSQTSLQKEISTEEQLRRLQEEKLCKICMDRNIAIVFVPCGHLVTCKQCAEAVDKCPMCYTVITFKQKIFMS

Dihydroorotate dehydrogenase (quinone), mitochondrial (Plasmodium falciparum (isolate 3D7)), sequence (Q08210 whole entry, looked up): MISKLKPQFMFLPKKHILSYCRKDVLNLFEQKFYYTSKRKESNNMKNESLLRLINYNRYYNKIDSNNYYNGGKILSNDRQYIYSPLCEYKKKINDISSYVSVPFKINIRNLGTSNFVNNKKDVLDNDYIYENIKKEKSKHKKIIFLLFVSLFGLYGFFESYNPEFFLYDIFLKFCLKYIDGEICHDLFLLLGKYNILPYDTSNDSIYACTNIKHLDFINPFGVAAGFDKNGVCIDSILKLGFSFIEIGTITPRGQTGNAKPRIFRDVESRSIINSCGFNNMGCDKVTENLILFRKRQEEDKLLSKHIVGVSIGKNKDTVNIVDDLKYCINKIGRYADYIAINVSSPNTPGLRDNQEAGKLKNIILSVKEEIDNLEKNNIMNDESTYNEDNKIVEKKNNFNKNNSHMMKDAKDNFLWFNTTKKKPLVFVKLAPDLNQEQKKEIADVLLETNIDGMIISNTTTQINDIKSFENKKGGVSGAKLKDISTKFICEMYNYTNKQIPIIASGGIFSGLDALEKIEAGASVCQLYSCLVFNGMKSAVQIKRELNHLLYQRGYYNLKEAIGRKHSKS

As for `CCN1C(=O)[C@H]2[C@H]3[C@H](O)[C@H](O)CC(=NOC[C@@H](O)[C@H]4O[C@@H]5OC(C)(C)O[C@@H]5[C@H]4O)[C@@H]3CC[C@H]2C1=O`, the z-score in test [1] was -1.27; in [2] it was -0.569 (inactive); in test [3], -2.69 (inactive); in [5] it was -0.795 (inactive); in test [6] it was -0.0223 (inactive); in test [7] it was 0.74 (inactive). Besides, the z-score was 0.144 (inactive) in [8] and -0.767 in test [9]. The composite z-score was -0.898 (inactive) in test [4] and 0.0126 in test [10].

With `CCOC(=O)[C@H](CC(C)C)NC(=O)CCC1CC(OC(=O)NCCc2ccc(F)cc2)CC2(CCCC(COC(=O)NCCCN3CCCC3=O)O2)O1` (stereo not given in full), the z-score in test [1] is 0.653; in test [2] it was -0.796 (inactive); in test [3], 0.469 (inactive); in test [5], 0.909 (inactive); in test [6], -0.129 (inactive); in [7] it was 0.698 (inactive). Besides, the values for the z-score in test [8] and in [9] were -0.405 (inactive) and 1.32, respectively. Besides, the composite z-score in test [4] is 0.0102 (inactive); in [10], -0.179.

In the case of `CO[C@H]1COC(=O)[C@H](CCSC)NC(=O)CC=C[C@@H](C)[C@H](OC)COC(=O)[C@@H](OCc2ccccc2)C=C[C@@H]1C`, the z-score is 0.81 in [1]; -0.41 (inactive) in [2]; -0.059 (inactive) in test [3]; -1.38 (inactive) in test [5]; -0.208 (inactive) in [6]; 0.345 (inactive) in test [7]. Further, the z-score in [8] is 0.238 (inactive); in [9], 0.519. Besides, the composite z-score in test [4] was -0.611 (inactive); in test [10] it was -0.0965.

For `C=CC[C@@H]1C=C[C@H](ON=C(C)CCN2CCCCc3nc(C)c(C)cc32)[C@@H](CO)O1`, the z-score is 0.162 in test [1]; 0.399 (inactive) in [2]; -0.201 (inactive) in test [3]; 0.323 (inactive) in test [5]; 0.334 (inactive) in test [6]; -0.275 (inactive) in [7]. Besides, the z-score is -0.681 (inactive) in test [8] and -0.103 in test [9]. Also, the composite z-score in [4] was -0.923 (inactive); in test [10], 0.183.

`COc1ccc(COC(=O)NN=C2C[C@@H](O)[C@@H](O)[C@@H]3[C@@H]4C(=O)N([C@@H](C)c5ccccc5)C(=O)[C@@H]4CC[C@H]23)cc1`: the z-score is 0.453 in [1]; -0.111 (inactive) in [2]; 0.334 (inactive) in test [3]; 0.683 (inactive) in [5]; -0.677 (inactive) in test [6]; -0.267 (inactive) in test [7]. In addition, the results for the z-score in [8] and in test [9] were 0.197 (inactive) and 0.818, respectively. The composite z-score in test [4] is -0.308 (inactive); in test [10], 0.0193.

For the compound `COc1ccc(OC[C@@H](CO)OC)cc1`, the z-score in [1] is -0.279; in test [2], 0.0175 (inactive); in test [3], -0.143 (inactive); in test [5], -0.364 (inactive); in test [6] it was -0.334 (inactive); in test [7], 0.293 (inactive). For the same compound, the z-score in [8] is 0.178 (inactive); in test [9], 0.421. In addition, the values for the composite z-score in test [4] and in test [10] were -0.591 (inactive) and -0.0344, respectively.

`O=C1[C@H]2[C@H]3[C@H](O)[C@H](O)CC(=NO[C@@H]4O[C@H](CO)[C@@H](O)[C@H](O)[C@H]4O)[C@@H]3CC[C@H]2C(=O)N1C[C@@H]1CCCO1`: the z-score in [1] is -0.0979; in [2] it was -2.29 (inactive); in [3] it was -0.589 (inactive); in [5], -0.589 (inactive); in test [6], -0.633 (inactive); in [7], 0.564 (inactive). The z-score in test [8] is 0.172 (inactive); in test [9], 0.062. For the same compound, the composite z-score in test [4] was -2.39 (inactive); in test [10], -0.152.

For the compound `CCN1C(=O)[C@H]2[C@H]3[C@H](O)[C@H](O)CC(=NOCC(C)C)[C@H]3CC[C@H]2C1=O`, the z-score in test [1] is -0.259; in [2] it was -0.36 (inactive); in [3], -0.929 (inactive); in test [5], -0.225 (inactive); in [6], -0.117 (inactive); in test [7], 0.645 (inactive). Besides, the z-score in test [8] was 0.568 (inactive); in test [9], -0.971. For the same compound, the composite z-score in test [4] is -0.649 (inactive); in [10], -0.122.

As to `COC(=O)[C@H](C)NC(=O)CCC1CC(OC(=O)NCc2ccc3c(c2)OCO3)CC2(CCCC(COC(=O)NCCc3ccc(Cl)cc3)O2)O1` (stereo not given in full), the z-score was 0.388 in test [1]; 0.515 (inactive) in [2]; -0.682 (inactive) in [3]; -0.965 (inactive) in [5]; 0.88 (inactive) in test [6]; 0.616 (inactive) in [7]. In addition, the z-score in test [8] is -0.729 (inactive); in test [9], 0.0968. The figures for the composite z-score in [4] and in test [10] were 0.0925 (inactive) and -0.0559, respectively.

For the compound `CCN1C(=O)[C@H]2[C@@H]3C(=CC[C@H]2C1=O)C(=O)[C@H]1O[C@H]1[C@H]3O`, the z-score is -1.22 in test [1]; -1.12 (inactive) in test [2]; -5.38 (inactive) in [3]; -0.978 (inactive) in test [5]; -0.628 (inactive) in test [6]; -0.615 (inactive) in [7]. For the same compound, the z-score was -0.788 (inactive) in test [8] and -2.17 in [9]. In addition, the composite z-score is -0.0207 (inactive) in [4] and 0.334 in test [10].

As to `COc1cccc([C@H](O)Cn2cc(-c3ccc(CON=C(C)C)cc3)nn2)c1`, the z-score in [1] was -0.262; in test [2], -0.377 (inactive); in test [3], -0.307 (inactive); in test [5] it was 0.475 (inactive); in test [6], -0.47 (inactive); in [7] it was 0.419 (inactive). In addition, the z-score in test [8] is 0.291 (inactive); in [9], -0.0501. The results for the composite z-score in test [4] and in test [10] were -0.217 (inactive) and -0.167, respectively.

Turning to `O=C(NN=C1C[C@@H](O)[C@@H](O)[C@@H]2[C@@H]3C(=O)N(Cc4ccccc4)C(=O)[C@@H]3CC[C@H]12)OCc1ccccc1`, the z-score in [1] is 0.604; in test [2] it was -0.921 (inactive); in [3] it was 1.14 (inactive); in test [5], 0.471 (inactive); in test [6] it was -0.948 (inactive); in test [7] it was 0.59 (inactive). In addition, the z-score was -0.783 (inactive) in [8] and 0.9 in [9]. In addition, the composite z-score was -0.993 (inactive) in [4] and -0.21 in [10].
